Source: PubChem BioAssay (National Center for Advancing Translational Sciences (NCATS))
An excerpt weighted towards active compounds, which were near 11% of everything screened.
NPR1 antag: human Npr1 receptor antagonism. P16066. HEK293 hNpr1 GloSensor cGMP, ANP-stimulated luminescence. Potency, µM (highest dose often 46.3 µM), for inactives: top-dose activity change, negative = inhibition, hits mostly inhibitors. 76,000 tested, 1.6% active. AID 1347048; calls by dose curve; also: nearly all actives have a fitted effect of over 60% in size
Target sequence (P16066 whole entry, looked up): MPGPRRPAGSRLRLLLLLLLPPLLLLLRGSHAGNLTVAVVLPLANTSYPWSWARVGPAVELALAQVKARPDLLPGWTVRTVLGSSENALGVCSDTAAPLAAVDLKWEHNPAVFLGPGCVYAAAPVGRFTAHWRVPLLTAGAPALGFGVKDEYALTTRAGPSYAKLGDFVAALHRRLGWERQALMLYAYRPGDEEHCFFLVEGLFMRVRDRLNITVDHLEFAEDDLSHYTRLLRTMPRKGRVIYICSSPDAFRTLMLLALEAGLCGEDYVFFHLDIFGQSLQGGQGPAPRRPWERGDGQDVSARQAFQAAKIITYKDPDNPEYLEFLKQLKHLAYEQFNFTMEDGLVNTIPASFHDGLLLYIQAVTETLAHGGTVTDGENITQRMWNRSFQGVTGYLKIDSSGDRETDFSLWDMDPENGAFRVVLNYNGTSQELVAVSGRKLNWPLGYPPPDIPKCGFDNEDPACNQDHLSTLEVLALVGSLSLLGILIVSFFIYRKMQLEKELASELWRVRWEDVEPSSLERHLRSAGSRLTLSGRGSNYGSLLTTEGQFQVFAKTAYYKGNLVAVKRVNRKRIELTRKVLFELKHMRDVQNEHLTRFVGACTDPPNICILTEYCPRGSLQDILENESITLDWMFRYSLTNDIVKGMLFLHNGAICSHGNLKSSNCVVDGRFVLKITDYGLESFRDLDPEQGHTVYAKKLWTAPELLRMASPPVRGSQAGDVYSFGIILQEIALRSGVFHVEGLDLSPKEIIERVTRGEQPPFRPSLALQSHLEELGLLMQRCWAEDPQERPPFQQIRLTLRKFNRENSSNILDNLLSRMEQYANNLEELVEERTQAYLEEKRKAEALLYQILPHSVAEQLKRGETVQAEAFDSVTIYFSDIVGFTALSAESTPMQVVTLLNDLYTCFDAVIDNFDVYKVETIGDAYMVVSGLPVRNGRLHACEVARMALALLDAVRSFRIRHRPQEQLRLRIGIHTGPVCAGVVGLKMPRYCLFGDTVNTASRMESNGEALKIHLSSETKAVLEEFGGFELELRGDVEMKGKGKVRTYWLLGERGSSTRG
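Compound pre-incubated 30 min at room temperature on GloSensor-loaded HEK293 cells stably carrying hNpr1 and the pGS-40F cGMP biosensor. Stimulation uses hNppA at 0.1 nM final; luminescence is taken at baseline and 20 min post-agonist.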
3T3 cytotox: kills NIH 3T3 cells. 94,000 tested, 4.3% active. NIH 3T3 viability, CellTiter-Glo ATP luminescence, 48-72 h. AID 1345082. Potency, µM (titrated, usually from 96.7 µM), inactives show at the top dose activity change, negative = cytotoxicity, actives largely listed as inhibitors; also: nearly all actives have a fitted effect of over 55% in size
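Viability of NIH 3T3 cells after 48 or 72 hr compound treatment at 37 °C was assessed by CellTiter-Glo, with luminescence imaged following a 10 min room-temperature step.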
Luciferase inh: inhibitors of firefly (Photinus pyralis) luciferase; AID 1347043; P08659; Potency, µM (titrated, usually from 115 µM), usual class: inhibitors; 76,000 tested, 2.5% active; purified P. pyralis luciferase, luminescence, biochemical; also: nearly all actives have a fitted effect of over 65% in size
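Purified P. pyralis luciferase (10nM final) in 50mM Tris acetate pH 7.5, 10mM Mg acetate, 0.01% Tween-20, 0.05% BSA with 10uM D-luciferin and 10uM ATP. Compounds titrated qHTS. Luminescence imaged on CCD.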
HEK cytotox: HEK 293 cell cytotoxicity | HEK 293 viability, ATP luminescence (CellTiter-Glo), 48-72 h | Potency, µM (top dose mostly 115 µM), for inactives: top-dose activity change, negative = cytotoxicity, usual class: inhibitors | 94,000 tested, 6.6% active | AID 1345083; also: nearly all actives have a fitted effect of over 60% in size
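ATP-coupled CellTiter-Glo luminescence served as viability read-out, recorded 10 min after reagent addition at room temperature. HEK 293 cells, 250 cells/well, had been incubated with pintool-transferred compound for 48 or 72 hr at 37 degree Celsius.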
An asterisk follows results filed as active; i = inactive; ? = inconclusive; . = no result given; [ ] = another dose, or the depositor's remark. Unless noted, calls follow the shape of the dose curve; as a rule, active = well fitted curve in the direction sought with a large enough effect; inconclusive = small, poorly fitted or top-dose-only effect, or another doubt; inactive = no such curve, though single readings can be large; an effect the other way counts as inactive or inconclusive. % is scaled to controls: 0 for no effect and ±100 for the full control effect; potency is read from the fitted curve at half-maximal effect.

SMILES	NPR1 antag	3T3 cytotox	Luciferase inh	HEK cytotox
OCc1cccc(-c2cc3c(cn2)CN(CCc2ccccc2)CCN3)c1	-0.1%[70.6 µM]	?	i	?
COc1ccc(CC(=O)N2CCC3(CC2)CC(=O)N(c2ccccc2)c2ccccc2O3)cc1	31.0%	-20.5%	i	?
Cc1cccc(CNC(=O)c2c(C)noc2-c2ccccc2Cl)c1	-3.0%	?	i	?
COc1ccc(CN2Cc3cc(NC(=O)Cc4ccc(F)cc4)ccc3OC(C)C2=O)cc1 (stereo unspecified)	-12.9%	?	i	39.8µM*
Cc1ccc(CN2CCN(c3cc(C)nc(N)n3)CC2CCO)cc1 (stereo unspecified)	-9.3%	?	i	?
O=C(NCc1ccc2c(c1)OCO2)c1nc(-c2ccc(F)cc2)c2cnccn12	-11.1%	-10.3%	i	?
O=C(Nc1cccc(C(F)(F)F)c1)c1nc2c(o1)CCN(Cc1cnc[nH]1)CC2	-9.0%[70.6 µM]	?	39.8µM*	?
O=C(c1cccs1)N1Cc2[nH]cnc2C[C@H]1c1nc(-c2ccc3ccccc3c2)no1	-1.4%[70.6 µM]	?	28.2µM*	-22.8%[172 µM]
O=c1cc(N2CCOCC2)oc2c(-c3ccccc3F)nccc12	14.7%[70.6 µM]	8.91µM*	i	?
COc1ccc2nc3n(c2c1)[C@@H](CNS(=O)(=O)c1ccc(F)cc1)COC3	0.1%[70.6 µM]	?	i	-29.5%[172 µM]
Fc1ccc(-c2cc(CC3(NCc4ccc(OC(F)(F)F)cc4)COC3)no2)cc1	?	100µM*	i	79.4µM*
COCCN1C(=O)c2ccccc2C(C(=O)Nc2nnc(C3CC3)s2)C12CCCCC2 (stereo unspecified)	7.5%	i	i	6.9%
COCCN1CCOc2nc(-c3cccc(OC(F)(F)F)c3)ncc2C1=O	-24.2%[70.6 µM]	?	15.8µM*	?
CN(c1cc(=O)c2ccnc(-c3cccc(C(F)(F)F)c3)c2o1)C1CCOCC1	-0.7%[70.6 µM]	12.6µM*	i	-19.2%[172 µM]
COc1ccc(-c2cc(N3CCN(C(=O)c4ccccc4Br)CC3)n[nH]2)cc1	?	?	i	?
O=C1CCCCC(C(=O)NCc2ccc(F)cc2)N1 (stereo unspecified)	3.8%	4.6%	i	-0.8%
CCN1CCN(C(=O)c2ccc3oc(-c4ccncc4Cl)nc3c2)CC1	.	-1.5%	.	i
COC(=O)[C@@H]1Cc2c([nH]c3ccccc23)[C@@H]2C[C@@H](NCCNC(C)=O)C[C@@H](c3cccc(Cl)c3)N12	2.5%	28.2µM*	i	31.6µM*
O=C(c1ccc(F)c(F)c1)N1CCCC(n2cc(-c3nc(-c4ccccc4)no3)nn2)C1 (stereo unspecified)	11.2µM*	?	?	44.7µM*
COc1ccc2nc([C@H]3CCN(CCCc4ccccc4)C3)[nH]c2c1	-0.3%[70.6 µM]	?	70.8µM*	63.1µM*
C[C@]1(CO)[C@H]2Cc3sc(NC(=O)c4ccc(F)cc4)nc3[C@@H](CC(=O)NC3CCCC3)[C@]2(C)CC[C@H]1O	-0.8%	44.7µM*	i	?
O=C(COc1ccc(F)cc1)N1CC(c2nnc(-c3ccncc3)o2)C2(CCOCC2)C1 (stereo unspecified)	-8.0%	-16.0%	i	-4.0%
O=C(CC(c1cccc([N+](=O)[O-])c1)c1c[nH]c2ccccc12)NCCc1ccccc1 (stereo unspecified)	?	25.1µM*	i	31.6µM*
O=C(Nc1ccc(Cl)cc1)N1CCCN(c2ccc3nnc(-c4ccccc4)n3n2)CC1	.	28.2µM*	.	?
COC(=O)[C@@H]1Cc2c([nH]c3ccccc23)[C@H]2C[C@@H](NCCNC(C)=O)C[C@@H](c3ccccc3F)N21	-5.1%	79.4µM*	?	?
SMILES	NPR1 antag	3T3 cytotox	Luciferase inh	HEK cytotox
CN(C)CC(C)(C)NC(=O)c1csc2nc(-c3cccc(C(F)(F)F)c3)cn12	-8.7%	?	i	44.7µM*
CC(C)CNC(=O)c1csc(-c2cccc(OC(C)C)c2)n1	-5.3%	?	i	39.8µM*
CC(C)CC(=O)N1CCOCC12CCN(Cc1ccc(C(C)C)cc1)CC2	2.3%[70.6 µM]	70.8µM*	i	100µM*
COc1ccc(Nc2ccnc(N3CCC(C(=O)N(C)C)CC3)n2)cc1	.	-28.9%	.	?
O=C(Nc1cccnc1)c1nc2c(o1)CCN(Cc1ccc(F)c(F)c1)CC2	28.2µM*	?	70.8µM*	?
CN(C)CC(=O)N1CC(F)(F)C[C@H]1c1nc(-c2ccncc2)no1	1.5%	-13.2%	i	-5.6%
N#Cc1cccc(CN2CCc3ncc(C(=O)NCCOc4ccccc4)n3CC2)c1	?	28.2µM*	i	28.2µM*
